# Key:
# Assay in all cases: DAPPL (digital affinity profiling via proximity ligation, sequencing); 10 mM Tris-HCl pH 7.5, 50 mM NaCl, 1 mM DTT, 4% glycerol, room temperature, 30 min; GST-TFs on glutathione beads, 16-mer random dsDNA library, 0.1% formaldehyde crosslink after washing; high values mean tight binding
# Conditions in all cases: protein: recombinant; tags: N-terminal GST; dsDNA, one strand shown
# FLI1 = biological target: T1, FLI1 (Homo sapiens, UniProt Q01543 1-452)
# T1 sequence: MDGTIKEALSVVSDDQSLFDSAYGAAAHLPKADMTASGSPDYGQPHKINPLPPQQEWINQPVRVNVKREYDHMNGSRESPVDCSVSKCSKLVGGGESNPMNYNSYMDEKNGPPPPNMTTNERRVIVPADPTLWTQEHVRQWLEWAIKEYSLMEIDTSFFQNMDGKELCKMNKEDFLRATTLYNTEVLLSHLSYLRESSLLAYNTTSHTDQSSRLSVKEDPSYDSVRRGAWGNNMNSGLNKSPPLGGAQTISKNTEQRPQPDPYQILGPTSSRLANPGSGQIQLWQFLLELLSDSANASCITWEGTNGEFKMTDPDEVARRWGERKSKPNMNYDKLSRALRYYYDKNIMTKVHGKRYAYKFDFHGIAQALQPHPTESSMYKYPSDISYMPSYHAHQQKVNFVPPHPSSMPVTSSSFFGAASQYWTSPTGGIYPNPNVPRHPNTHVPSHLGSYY
# Outline: (§1)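 Each value of binding signal is a hexamer's read frequency for a factor divided by the same hexamer's frequency in the tag-only sample. Barcoded, bead-captured GST fusions of human transcription factors made in yeast were pooled with that sample and incubated with 200 nmole of a random double-stranded 16-mer DNA library in Tris/NaCl/DTT/glycerol buffer at room temperature for 30 min. Washing, 0.1% formaldehyde crosslinking, proximity ligation, PCR and Illumina NextSeq500 sequencing followed.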
# ELK1 = biological target: T2, ELK1 (Homo sapiens, UniProt P19419 1-428)
# T2 sequence: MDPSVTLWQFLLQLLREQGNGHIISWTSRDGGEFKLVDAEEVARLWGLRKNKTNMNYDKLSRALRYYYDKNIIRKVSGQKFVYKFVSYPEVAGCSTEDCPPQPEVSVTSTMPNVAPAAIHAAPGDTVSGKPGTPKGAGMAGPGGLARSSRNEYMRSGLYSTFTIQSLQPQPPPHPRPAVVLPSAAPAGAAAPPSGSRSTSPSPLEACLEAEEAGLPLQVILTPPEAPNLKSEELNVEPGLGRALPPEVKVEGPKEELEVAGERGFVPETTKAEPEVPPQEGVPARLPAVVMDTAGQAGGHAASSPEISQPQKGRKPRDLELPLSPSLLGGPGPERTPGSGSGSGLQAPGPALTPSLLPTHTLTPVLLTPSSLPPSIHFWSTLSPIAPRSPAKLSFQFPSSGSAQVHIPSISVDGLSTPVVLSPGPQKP
# Outline: as §1
# GABPA = biological target: T3, GABPA (Homo sapiens, UniProt Q06546 1-454)
# T3 sequence: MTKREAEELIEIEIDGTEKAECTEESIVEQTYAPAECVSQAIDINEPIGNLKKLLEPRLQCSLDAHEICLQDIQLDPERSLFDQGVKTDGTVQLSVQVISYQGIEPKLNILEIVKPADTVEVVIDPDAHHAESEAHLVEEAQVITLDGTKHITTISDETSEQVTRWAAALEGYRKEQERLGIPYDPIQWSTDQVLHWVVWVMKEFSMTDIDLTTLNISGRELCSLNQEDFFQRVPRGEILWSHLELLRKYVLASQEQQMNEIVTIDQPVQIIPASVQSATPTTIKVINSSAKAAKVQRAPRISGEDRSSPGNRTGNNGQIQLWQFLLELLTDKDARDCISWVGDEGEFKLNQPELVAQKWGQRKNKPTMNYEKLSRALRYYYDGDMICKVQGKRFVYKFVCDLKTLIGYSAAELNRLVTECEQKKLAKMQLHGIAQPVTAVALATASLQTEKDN
# Outline: as §1
# ERG = biological target: T4, ERG (Homo sapiens, UniProt P11308 1-479)
# T4 sequence: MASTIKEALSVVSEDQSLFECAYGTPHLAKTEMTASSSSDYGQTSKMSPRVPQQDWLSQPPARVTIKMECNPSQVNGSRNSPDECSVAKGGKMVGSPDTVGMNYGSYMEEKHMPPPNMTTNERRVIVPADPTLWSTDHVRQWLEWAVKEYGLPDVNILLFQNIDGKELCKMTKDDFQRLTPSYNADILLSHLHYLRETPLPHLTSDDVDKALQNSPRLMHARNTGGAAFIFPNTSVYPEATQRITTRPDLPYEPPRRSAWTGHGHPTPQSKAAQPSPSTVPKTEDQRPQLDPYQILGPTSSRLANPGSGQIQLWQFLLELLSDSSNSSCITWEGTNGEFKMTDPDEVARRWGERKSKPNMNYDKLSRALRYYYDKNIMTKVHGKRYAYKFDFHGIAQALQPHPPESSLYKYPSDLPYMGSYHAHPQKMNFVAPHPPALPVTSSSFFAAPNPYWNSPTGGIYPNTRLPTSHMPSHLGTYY
# Outline: as §1
# ELF1 = ELF1 (Homo sapiens, UniProt P32519 1-619)
# ELF1, sequence (P32519 whole entry): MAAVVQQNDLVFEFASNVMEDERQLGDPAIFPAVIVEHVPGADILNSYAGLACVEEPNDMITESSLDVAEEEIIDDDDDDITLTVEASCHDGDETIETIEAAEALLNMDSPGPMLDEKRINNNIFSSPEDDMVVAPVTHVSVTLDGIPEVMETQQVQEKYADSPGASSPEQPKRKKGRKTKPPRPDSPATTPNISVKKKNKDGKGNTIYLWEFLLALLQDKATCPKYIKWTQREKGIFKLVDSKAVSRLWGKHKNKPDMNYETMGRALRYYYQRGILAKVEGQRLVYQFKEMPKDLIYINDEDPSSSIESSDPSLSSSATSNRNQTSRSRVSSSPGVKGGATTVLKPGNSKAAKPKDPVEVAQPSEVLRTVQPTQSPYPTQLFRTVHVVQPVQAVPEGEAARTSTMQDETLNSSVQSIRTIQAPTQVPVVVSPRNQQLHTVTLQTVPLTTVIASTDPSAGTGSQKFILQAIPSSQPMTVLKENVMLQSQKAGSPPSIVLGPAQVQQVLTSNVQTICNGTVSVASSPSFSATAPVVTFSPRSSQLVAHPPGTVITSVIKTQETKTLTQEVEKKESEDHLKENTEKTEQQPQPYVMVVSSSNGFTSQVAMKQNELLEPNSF
# Outline: as §1
# EHF = biological target: T5, EHF (Homo sapiens, UniProt Q9NZC4 1-300)
# T5 sequence: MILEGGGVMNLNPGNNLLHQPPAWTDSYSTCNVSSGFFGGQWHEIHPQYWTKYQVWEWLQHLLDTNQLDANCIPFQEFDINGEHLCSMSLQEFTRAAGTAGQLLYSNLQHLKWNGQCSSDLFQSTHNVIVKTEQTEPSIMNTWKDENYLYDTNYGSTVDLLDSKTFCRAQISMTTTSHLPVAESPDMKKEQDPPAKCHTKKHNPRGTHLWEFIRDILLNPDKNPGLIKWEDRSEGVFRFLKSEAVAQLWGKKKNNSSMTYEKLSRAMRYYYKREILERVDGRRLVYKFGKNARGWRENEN
# Outline: as §1
# SPI1 [1] = biological target: SPI1 (Homo sapiens, UniProt P17947 1-270)
# Outline: as §1
# SPIB = SPIB (Homo sapiens, UniProt Q01892 1-262)
# SPIB, sequence (Q01892 whole entry): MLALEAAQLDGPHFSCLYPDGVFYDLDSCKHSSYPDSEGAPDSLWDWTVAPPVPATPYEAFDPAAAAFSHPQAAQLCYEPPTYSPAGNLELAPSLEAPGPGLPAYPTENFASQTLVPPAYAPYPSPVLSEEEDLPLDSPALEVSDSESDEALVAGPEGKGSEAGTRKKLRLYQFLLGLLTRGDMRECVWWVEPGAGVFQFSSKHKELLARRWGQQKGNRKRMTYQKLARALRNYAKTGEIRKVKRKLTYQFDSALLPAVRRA
# Outline: as §1
# ELK3 = biological target: T6, ELK3 (Homo sapiens, UniProt P41970 1-407)
# T6 sequence: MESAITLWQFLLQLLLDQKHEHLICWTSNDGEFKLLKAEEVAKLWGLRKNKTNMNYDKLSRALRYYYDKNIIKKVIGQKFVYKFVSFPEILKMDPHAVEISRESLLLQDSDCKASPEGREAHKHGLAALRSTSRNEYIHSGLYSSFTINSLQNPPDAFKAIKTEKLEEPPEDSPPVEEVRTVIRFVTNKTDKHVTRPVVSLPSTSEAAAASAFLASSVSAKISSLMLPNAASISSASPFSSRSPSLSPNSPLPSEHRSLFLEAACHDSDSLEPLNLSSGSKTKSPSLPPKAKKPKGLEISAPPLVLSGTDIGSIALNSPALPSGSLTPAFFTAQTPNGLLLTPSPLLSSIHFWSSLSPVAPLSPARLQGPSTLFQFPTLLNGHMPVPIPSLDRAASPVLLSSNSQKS
# Outline: as §1
# SPI1 [2] = biological target: SPI1 (Homo sapiens, UniProt P17947 1-270); remark: listed apart in the source
# Outline: as §1
Sequence,binding signal (FLI1),binding signal (ELK1),binding signal (GABPA),binding signal (ERG),binding signal (ELF1),binding signal (EHF),binding signal (SPI1 [1]),binding signal (SPIB),binding signal (ELK3),binding signal (SPI1 [2])
CTTGGA,"1.28 fold enrichment (6-mer frequency, TF over GST control)","1.15 fold enrichment (6-mer frequency, TF over GST control)","1.16 fold enrichment (6-mer frequency, TF over GST control)","1.17 fold enrichment (6-mer frequency, TF over GST control)","1.27 fold enrichment (6-mer frequency, TF over GST control)","1.13 fold enrichment (6-mer frequency, TF over GST control)","1.14 fold enrichment (6-mer frequency, TF over GST control)","1.2 fold enrichment (6-mer frequency, TF over GST control)","1.17 fold enrichment (6-mer frequency, TF over GST control)",–
ACGCTA,"1.14 fold enrichment (6-mer frequency, TF over GST control)","1.18 fold enrichment (6-mer frequency, TF over GST control)","1.14 fold enrichment (6-mer frequency, TF over GST control)","1.2 fold enrichment (6-mer frequency, TF over GST control)","1.15 fold enrichment (6-mer frequency, TF over GST control)","1.1 fold enrichment (6-mer frequency, TF over GST control)","1.19 fold enrichment (6-mer frequency, TF over GST control)","1.07 fold enrichment (6-mer frequency, TF over GST control)","1.27 fold enrichment (6-mer frequency, TF over GST control)",–
TACTTC,"3.38 fold enrichment (6-mer frequency, TF over GST control)","3.79 fold enrichment (6-mer frequency, TF over GST control)","3.25 fold enrichment (6-mer frequency, TF over GST control)","3.88 fold enrichment (6-mer frequency, TF over GST control)","3.54 fold enrichment (6-mer frequency, TF over GST control)","3.7 fold enrichment (6-mer frequency, TF over GST control)",–,"3.33 fold enrichment (6-mer frequency, TF over GST control)","4.29 fold enrichment (6-mer frequency, TF over GST control)","4.12 fold enrichment (6-mer frequency, TF over GST control)"
